HRas wt GTP bind – human HRas wildtype GTP binding, change in either direction | GST-Ras wt beads, Bodipy-FL-GTP binding, flow cytometry; actives lie on both sides | GTP binding activity, % at 10 µM | actives 0.14% (n = 190,000);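 active means GTP binding activity at least 20% away from the 100% baseline, either lowered as inhibitor or raised as activator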
Target sequence (P01112 whole entry, looked up): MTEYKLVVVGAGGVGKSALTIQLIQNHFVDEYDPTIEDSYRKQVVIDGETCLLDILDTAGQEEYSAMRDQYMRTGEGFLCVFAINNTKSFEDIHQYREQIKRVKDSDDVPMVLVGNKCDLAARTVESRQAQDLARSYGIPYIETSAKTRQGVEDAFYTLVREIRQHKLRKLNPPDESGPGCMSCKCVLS
Cdc42 wt – human Cdc42 wildtype GTP binding change, either direction; P60953; AID 761; actives 0.2% (n = 190,000); GST-Cdc42 beads, Bodipy-GTP binding, flow cytometry; actives lie on both sides; percent activity (GTP binding), % at 10 µM;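 active means percent activity GTP binding at least 20 points away from the 100% baseline, either down as inhibitor or up as activator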;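 further: median bead fluorescence of bound Bodipy-FL-GTP at 100 nM; below 100% means less GTP binding so inhibitor and above means activator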
Target sequence (P60953 whole entry, looked up): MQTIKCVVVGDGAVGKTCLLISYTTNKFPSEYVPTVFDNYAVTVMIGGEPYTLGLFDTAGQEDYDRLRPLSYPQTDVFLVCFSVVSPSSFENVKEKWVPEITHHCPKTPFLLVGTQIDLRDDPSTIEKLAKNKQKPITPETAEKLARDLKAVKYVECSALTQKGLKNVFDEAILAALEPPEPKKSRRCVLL
Rac1 mut GTP – modulators of GTP binding to human Rac1 activated mutant | P63000 | actives 0.11% (n = 190,000) | GST-Rac1 activated beads, fluorescent GTP binding, flow cytometry; actives lie on both sides; 100% means binding = to untreated wells | percent activity (GTP binding), % at 10 µM;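 active means GTP binding at least 20 percentage points away from the 100% baseline, in either direction, so actives lie on both sides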
Rab7 wt GTP bind – alters GTP binding to wildtype dog Rab7; GTP binding activity (percent of control), % at 10 µM; AID 758; GST-Rab7 beads, fluorescent GTP binding, flow cytometry; actives lie on both sides; untreated = 100%, excess cold GTP = 0%; actives 0.055% (n = 190,000);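 active means fluorescent GTP binding to Rab7 beads changed by at least 20 points from the 100% baseline, either direction, mostly lower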;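 further: median green fluorescence of bound Bodipy-FL-GTP per Rab7 bead population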
Rab2 wt GTP – changes GTP binding to wildtype dog Rab2A, up or down | P61105 | GST-Rab2 wt beads, Bodipy-GTP binding, flow cytometry | GTP binding activity, % at 10 µM | actives 0.19% (n = 190,000) | AID 760;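 active means GTP binding activity at least 20 points away from 100%, either lowered or raised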
Rac1 wt GTP bind – human Rac1 wildtype GTP binding, inhibitors and activators. P63000. GST-Rac1 beads, fluorescent GTP binding, flow cytometry; actives lie on both sides; 0 = cold GTP competed, 100 = untreated. GTP binding activity (% of control), % at 10 µM. actives 0.27% (n = 190,000);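 active means GTP binding activity at least 20 points away from the 100% control level, either lower or higher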
Each line names hits and unclear results; the compound was inactive in the other large screens; [ ] = dose if it differs, or a comment. Shown are actives, neighbours in structure and some others; about 0.4% of the full set was active somewhere.

CCCOc1ccc(C(CC(=O)O)NC(=O)c2sc3ccccc3c2Cl)cc1 (stereo not drawn)	HRas wt GTP bind 77, Cdc42 wt 72, Rac1 mut GTP 69, Rab2 wt GTP 75, Rac1 wt GTP bind 76
O=C(NC1CCCCC1)c1cc([N+](=O)[O-])[nH]n1	Rac1 wt GTP bind 127[activator]
CCCc1cc(NCC2CCCO2)n2c(nc3ccccc32)c1C#N (stereo not drawn)	none
CCN1C(=O)/C(=C/C=C2/Sc3ccc4ccccc4c3N2CCO)SC1=S	HRas wt GTP bind 78, Cdc42 wt 78, Rac1 wt GTP bind 75
Cc1cc2[nH]c3c(c[n+](C)c4ccccc34)c2cc1C	Rac1 wt GTP bind 76.0
CCOC(=O)Cn1c(=O)c2c(nc(N3CCCCC3)n2C)n(C)c1=O	Cdc42 wt 123[activator], Rac1 wt GTP bind 142[activator]
CSc1ncccc1C(=O)Nc1nnc(C2CC2)s1	none
Cc1nn(-c2ccc(F)cc2)c(Cl)c1/C=C(\CCC(=O)O)c1nc2ccccc2s1	Cdc42 wt 68, Rac1 mut GTP 65, Rab7 wt GTP bind 79, Rab2 wt GTP 76, Rac1 wt GTP bind 72
CC1=[N+](C)c2c(ccc3cccnc23)C1(C)C	none
CC1(C(=O)NCc2ccc(Cl)c(Cl)c2)Oc2cccnc2NC1=O (stereo not drawn)	none
COc1ccc(CCNC(=O)C2CCCN2C(=O)NC2CCCCC2)cc1OC (stereo not drawn)	HRas wt GTP bind 122.0[activator], Cdc42 wt 141.0[activator], Rab2 wt GTP 128.0[activator], Rac1 wt GTP bind 143.0[activator]
Nc1nonc1C(=O)NCCN=Cc1cc(Cc2ccccc2)cc(Br)c1O	Cdc42 wt 125.0[activator], Rab2 wt GTP 122.0[activator], Rac1 wt GTP bind 128.0[activator]
C=CCSc1nc(N)c(C#N)c(-c2ccc(C)cc2)c1C#N	Cdc42 wt 78.0, Rac1 wt GTP bind 78.0
CCOC(=O)CSc1ccc(C(=O)Nc2ccc(OC)cc2)cn1	none
O=C(C#Cc1ccccc1)c1cccc([N+](=O)[O-])c1	Cdc42 wt 74, Rac1 mut GTP 71
CCCCNC(=O)c1cc([N+](=O)[O-])[nH]n1	Rac1 wt GTP bind 127[activator]
Cc1ccc2c(c1)c1nnc(SCC(=O)N3CCCc4ccccc43)nc1n2CC(=O)O	HRas wt GTP bind 67.0, Cdc42 wt 64.0, Rab2 wt GTP 66.0, Rac1 wt GTP bind 66.0
O=S(=O)(Nc1nc2ccccc2[nH]1)c1ccc2ccccc2c1	none
COc1cccc(Nc2ccccc2C(=O)O)c1	HRas wt GTP bind 120[activator], Cdc42 wt 130[activator], Rac1 mut GTP 126[activator], Rab7 wt GTP bind 127[activator], Rab2 wt GTP 125[activator], Rac1 wt GTP bind 138[activator]
Oc1ccc(/C=N/Nc2nc(-c3ccc(Cl)cc3)cc(C(F)(F)F)n2)cc1	none
N#CC(C#N)=C1C=CC=CN1/C(=C\c1ccccc1)C(=O)c1cccs1	none
CCOc1ccc(Oc2ccccc2NC(=O)CCNC(C)=O)cc1	none
Cc1ccc(/C=N/NC(=O)C2CCN(Cc3ccc(F)cc3Cl)CC2)o1	Rab7 wt GTP bind 78
N#C/C(=C/c1ccc([N+](=O)[O-])cc1)C(=O)Nc1ccccc1O	none
CCc1ccc(Cc2cnc(NC(=O)C3=NCCN3)s2)cc1	none
Cc1nn(-c2ccccc2)c2sc(-c3nnc(SCC(=O)O)o3)cc12	none
Cc1ccc(Sc2c(C)nn(C(=O)C3CC3)c2C)cc1	Rac1 mut GTP 79, Rac1 wt GTP bind 78
CCn1c2ccccc2c2nnc(SCC(=O)NCCOC)nc21	Rab2 wt GTP 35.0
O=CN1CCCN(Cc2nc(-c3cccc(Cl)c3)no2)CC1	none
CCn1c(SCC(=O)N/N=C/c2c[nH]c3ccccc23)nnc1-c1ccc(Cl)cc1	none
Cn1c(C(=O)OCC(=O)NCc2ccco2)cc2sccc21	none
FC(F)c1nc2ccccc2[nH]1	none
Cc1ccc(-n2c(C)nn(Cc3ccc([N+](=O)[O-])cc3)c2=O)cc1	none
COc1ccc(CC(=O)Nc2ccc(-c3ccc4nnc(C)n4n3)cc2)cc1OC	none
COc1ccc(NC(=O)CSc2ccc3nnc(-c4cccnc4)n3n2)c(OC)c1	Rac1 wt GTP bind 79.0
COc1cc(N2C(=O)c3ccccc3C2=O)c(Cl)cc1C(=O)OCC(=O)N(C)C	none
